Test results: PubChem BioAssay (NCI)
Values joined by “and” are separate entries in the source; they are usually repeats but may differ in a detail not shown here. Equal values may be shown once. About 83,000 compounds went through this panel and 20% of them were active in at least one assay; those are over-represented in the sample as a whole.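 In brief: 96-well plates, 48 h treatment, single concentration, percent growth endpoint.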 More than one record can exist for a structure, and the calls need not agree. Active and inactive are the calls of the source. Rule for the calls: active = growth percent below 10; inactive = the rest.

Key:
Test in all cases: NCI-60 one-dose screen, 48 h (100 = growth as untreated, 0 = no growth, -100 = all killed)
Settings in all cases: 10 µM unless noted
NCI-H23 lung = system: NCI-H23 lung
NCI-H226 lung = system: NCI-H226 lung
NCI-H322M lung = system: NCI-H322M lung
HOP-62 NSCLC = system: HOP-62 NSCLC
NCI-H460 lung = system: NCI-H460 lung
HOP-92 NSCLC = system: HOP-92 NSCLC
NCI-H522 lung = system: NCI-H522 lung
A549/ATCC NSCLC = system: A549/ATCC NSCLC
786-0 renal = system: 786-0 renal
COLO 205 colon = system: COLO 205 colon
DU-145 prostate = system: DU-145 prostate
K-562 leukemia = system: K-562 leukemia
MALME-3M melanoma = system: MALME-3M melanoma
MDA-MB-231 breast = system: MDA-MB-231 breast
RXF 393 renal = system: RXF 393 renal
SF-268 CNS = system: SF-268 CNS
SF-295 CNS = system: SF-295 CNS
SF-539 CNS = system: SF-539 CNS
UACC-257 melanoma = system: UACC-257 melanoma
M14 melanoma = system: M14 melanoma

Compound | growth (NCI-H23 lung) | growth (NCI-H226 lung) | growth (NCI-H322M lung) | growth (HOP-62 NSCLC) | growth (NCI-H460 lung) | growth (HOP-92 NSCLC) | growth (NCI-H522 lung) | growth (A549/ATCC NSCLC) | growth (786-0 renal) | growth (COLO 205 colon) | growth (DU-145 prostate) | growth (K-562 leukemia) | growth (MALME-3M melanoma) | growth (MDA-MB-231 breast) | growth (RXF 393 renal) | growth (SF-268 CNS) | growth (SF-295 CNS) | growth (SF-539 CNS) | growth (UACC-257 melanoma) | growth (M14 melanoma)
O=C(Nc1ccc(Cl)cc1)c1cc2ccccc2cc1O | 12.2% (inactive) and 4.22% (active) | 54.4% (inactive) and 42.1% (inactive) | 17.1% (inactive) and 19.6% (inactive) | 63.6% (inactive) and 5.51% (active) | 8.06% (active) and -15.7% (active) | -9.86% (active) | 26.1% (inactive) and -32.3% (active) | 68.2% (inactive) and 26.4% (inactive) | 67.1% (inactive) and -31.9% (active) | 91.4% (inactive) and 70.4% (inactive) | 29.6% (inactive) and 10% (inactive) | 14.1% (inactive) and 7.46% (active) | 29.4% (inactive) and 17% (inactive) | 52.7% (inactive) and 41.7% (inactive) | 53.6% (inactive) and -17% (active) | 53.6% (inactive) and 24.9% (inactive) | 10.2% (inactive) and 3.7% (active) | 22.7% (inactive) and 12.5% (inactive) | 20.7% (inactive) | 55% (inactive) and 7.47% (active)
OC1CCC(Oc2cccc3cnc(Nc4ccc5nc[nH]c5c4)nc23)CC1 (stereo not given) | -21.5% (active) and 25.5% (inactive) | 9.66% (active) and 31.6% (inactive) | 12.2% (inactive) and 50.6% (inactive) | -24.5% (active) and 5.23% (active) | 4.89% (active) and 25.8% (inactive) | 14.2% (inactive) and 40.3% (inactive) | -21.9% (active) and 54% (inactive) | -9.62% (active) and 28.9% (inactive) | 15.5% (inactive) and 38.8% (inactive) | -30.1% (active) and 34.8% (inactive) | 13.2% (inactive) and 48% (inactive) | 9.4% (active) and 54% (inactive) | -8.81% (active) and 86.7% (inactive) | 2.87% (active) and 44.5% (inactive) | -16.8% (active) and 23% (inactive) | 1.49% (active) and 45.4% (inactive) | 13.1% (inactive) and 62.2% (inactive) | -34.1% (active) and 32% (inactive) | -24.7% (active) and 44.8% (inactive) | -9.41% (active) and 49.1% (inactive)
O=C(CN1CCN(c2cc3c(cc2F)c(=O)c(C(=O)O)cn3C2CC2)CC1)Nc1ccc(Cl)cc1 | 94.5% (inactive) and 87.5% (inactive) | 80.1% (inactive) and 96.7% (inactive) | 53.8% (inactive) and 56% (inactive) | 71.7% (inactive) and 100% (inactive) | 88% (inactive) and 90.1% (inactive) | 78.9% (inactive) and 87.2% (inactive) | -13.7% (active) and 83.5% (inactive) | 69.2% (inactive) and 86.8% (inactive) | 70.1% (inactive) and 83.8% (inactive) | 99.9% (inactive) and 109% (inactive) | 99.1% (inactive) and 103% (inactive) | 68.1% (inactive) and 67.9% (inactive) | 91.8% (inactive) and 91.1% (inactive) | 60.2% (inactive) and 70.1% (inactive) | 74.7% (inactive) and 84.3% (inactive) | 91.2% (inactive) and 92.5% (inactive) | 87.9% (inactive) and 96.6% (inactive) | 86.9% (inactive) and 85.6% (inactive) | 57% (inactive) and 88.4% (inactive) | 81.8% (inactive) and 92% (inactive)
CC(O)(CC(=O)CC(=O)c1ccccc1)c1ccccc1 (stereo not given) | 102% (inactive) and 87.4% (inactive) | 93.9% (inactive) and 86% (inactive) | 116% (inactive) and 105% (inactive) | 106% (inactive) and 99.2% (inactive) | 94.2% (inactive) and 101% (inactive) | 100% (inactive) and 94.7% (inactive) | 90.9% (inactive) and 96.4% (inactive) | 103% (inactive) and 97.4% (inactive) | 101% (inactive) and 106% (inactive) | 127% (inactive) | 143% (inactive) and 102% (inactive) | 91.2% (inactive) | 113% (inactive) and 96.5% (inactive) | 97.4% (inactive) and 88.5% (inactive) | 94.1% (inactive) and 93.3% (inactive) | 110% (inactive) and 98.8% (inactive) | 91.1% (inactive) | 104% (inactive) and 108% (inactive) | 90.6% (inactive) and 110% (inactive) | 96.1% (inactive) and 96% (inactive)
O=C(N/N=C/c1ccc2c(c1)OCO2)c1ccncc1 | 99% (inactive) and 101% (inactive) | 108% (inactive) and 93.3% (inactive) | 114% (inactive) and 94.6% (inactive) | 99.5% (inactive) and 108% (inactive) | 101% (inactive) and 111% (inactive) | 106% (inactive) and 70.1% (inactive) | 77.8% (inactive) and 96.3% (inactive) | 108% (inactive) and 109% (inactive) | 109% (inactive) and 101% (inactive) | 101% (inactive) and 110% (inactive) | 114% (inactive) and 113% (inactive) | 106% (inactive) | 110% (inactive) and 82.1% (inactive) | 94.5% (inactive) and 108% (inactive) | 114% (inactive) and 103% (inactive) | 109% (inactive) and 102% (inactive) | 113% (inactive) and 107% (inactive) | 101% (inactive) and 123% (inactive) | 92.9% (inactive) and 112% (inactive) | 105% (inactive) and 103% (inactive)
Oc1ccc(/C=C/c2ccccc2)cc1 | 73.2% (inactive) and 76.4% (inactive) | 104% (inactive) and 103% (inactive) | 77.6% (inactive) and 83.4% (inactive) | 109% (inactive) and 87.9% (inactive) | 73.4% (inactive) and 61.5% (inactive) | 95.7% (inactive) | 72.1% (inactive) and 29.2% (inactive) | 76.1% (inactive) and 59.9% (inactive) | 32.8% (inactive) and 45.1% (inactive) | 104% (inactive) and 132% (inactive) | 50.9% (inactive) and 58.4% (inactive) | 64.7% (inactive) and 58.4% (inactive) | 97.9% (inactive) and 71.7% (inactive) | 57.4% (inactive) and 47.1% (inactive) | 75.9% (inactive) and 91% (inactive) | 53.7% (inactive) and 62.5% (inactive) | 82.8% (inactive) and 81% (inactive) | 79.6% (inactive) and 68.7% (inactive) | 100% (inactive) and 87.9% (inactive) | 68% (inactive) and 73.4% (inactive)
O=C(Nc1cccc(Cl)c1)c1cc2ccccc2cc1O | 4.9% (active) and 9.55% (active) | 45.8% (inactive) and 40.6% (inactive) | 15% (inactive) and -3.24% (active) | 37.7% (inactive) and 15.1% (inactive) | 5.98% (active) and 5.93% (active) | -30.8% (active) and -32.5% (active) | 1.12% (active) and 2.91% (active) | 20.7% (inactive) and 9.25% (active) | 53.6% (inactive) and 17.3% (inactive) | 104% (inactive) and 42.6% (inactive) | 22.1% (inactive) and 25.1% (inactive) | 25.8% (inactive) and 10.5% (inactive) | 2.77% (active) and -9.95% (active) | 27% (inactive) and -1.46% (active) | 18% (inactive) and 33% (inactive) | 21.2% (inactive) and 24.4% (inactive) | 13.5% (inactive) and 62.2% (inactive) | 28.4% (inactive) and 11.7% (inactive) | 5.37% (active) and -16.3% (active) | 48.4% (inactive) and 18.2% (inactive)
CNc1cc(-c2cccc(OC(F)(F)F)c2)nc2ccc(N3CCCC3)cc12 | 66.5% (inactive) and 6.85% (active) and 8.59% (active) | 94.6% (inactive) and 68.5% (inactive) and -35.2% (active) | 61.8% (inactive) and -4.66% (active) and 76.6% (inactive) | 74.6% (inactive) and 45.7% (inactive) and 33.4% (inactive) | -68% (active) and -62.5% (active) and -65.4% (active) | -31.9% (active) and 13% (inactive) and 28.5% (inactive) | 32.2% (inactive) and -63.9% (active) and -35.6% (active) | -34.3% (active) and 9.17% (active) and 15.2% (inactive) | -86% (active) and -95.3% (active) and -67.6% (active) | -25.6% (active) and -81.7% (active) and -75.7% (active) | -43.5% (active) and 6.55% (active) and 12.9% (inactive) | -42.3% (active) and -31.2% (active) and -12.4% (active) | -74.2% (active) and -88.1% (active) and -75.4% (active) | -47.4% (active) and -63.4% (active) and -2.52% (active) | -64.4% (active) and -78.3% (active) and -67.5% (active) | 78.9% (inactive) and 61.6% (inactive) and 55.9% (inactive) | 82.8% (inactive) and -66.4% (active) and -74.5% (active) | -76.6% (active) and -78.4% (active) and -68.4% (active) | 82% (inactive) and -59.4% (active) and -57.4% (active) | -87% (active) and -86.6% (active) and -76.4% (active)
